Among all 69,000 compounds or so, about 10 (0.01%) showed an effect of 50% or more. This excerpt belongs to a sample that is enriched for strong results.

The target in the assay is ClpP1P2 (Mycobacterium tuberculosis (strain ATCC 25618 / H37Rv)) (UniProt P9WPC5+P9WPC3). As to the kind of experiment: in vitro assay to detect presence of AMC directly proportional to the activity of ClpP1P2. GHDDI collaboration. The class given is functional. Also on record: scale not given: direction of the effect not stated beside the values. Particulars: 50 µM.
Take `CC1=N[C@@]2(CC[C@@H]3CN(Cc4cccc(Cl)c4)C[C@@H]32)C(=O)N1CC1CC1`: the Percent Effect was 3.49%.
Regarding `CCS(=O)(=O)N1CCC[C@]2(C(=O)N(C)C)CN(c3ncccn3)C[C@@H]2C1`, the Percent Effect was found to be 5.41%.
In the case of `C[C@H]1C[C@H]2CN(C(=O)CCOc3ccccc3)CC[C@H]2O1`, the Percent Effect was 5.83%.
Take `CCNC(=O)N1C[C@@H]2OCC(=O)N(CC3CCCCC3)[C@@H]2C1`: the Percent Effect was 5.8%.
Next, `O=C(N1CCOCC1)N1C[C@H]2CC[C@@H]1CN(C1Cc3ccccc3C1)C2`: 4.16%; `c1cc(CN2CCO[C@@H]3CNC[C@@H]32)co1`: -6.86%.
As for `CCCc1nc(N2CCCN3CCC[C@H]3C2)c2cnn(C)c2n1`, the Percent Effect is 7.09%.
Next, `N#Cc1cccc(CN2CC[C@@H]3[C@@H]2CC(=O)N3CCN2CCCC2)c1`: -6.88%; `Cn1cc(CN2CC[C@@H]3O[C@H](C(=O)N4CCOCC4)C[C@@H]32)cn1`: -11.6%; `COc1ncccc1C(=O)N1CC[C@H]2C[C@@H](c3ccncn3)O[C@@H]2C1`: -7.36%.
Next, `Cn1cccc1C(=O)N1CC[C@H]2[C@H](CO[C@H]2CNS(C)(=O)=O)C1`: 5.31%; `CNC(=O)[C@@]12CCO[C@@H]1CCN(Cc1ccc3c(c1)OCO3)C2`: 14.7%; `Cc1cnc(N2C[C@H]3CCN(CC4CC4)C[C@H]3C2)nc1`: -8.8%.
Regarding `CC(C)N1C[C@@H]2CN(C(=O)NCc3ccccc3)CCC[C@]2(C(=O)O)C1`, the Percent Effect was -0.327%.
Next, `CC(C)OC(=O)N1C[C@H]2CC[C@@H]1CN(C(=O)c1ccccc1)C2`: -3.47%.
As to `Cc1cc(CN2C[C@@H]3CCCO[C@@H]3[C@H](Nc3ccccn3)C2)no1`, the Percent Effect was -4.49%.
On to `Cn1ccnc1C(=O)NC[C@H]1OC[C@@H]2CCN(S(C)(=O)=O)C[C@@H]21`, for which the Percent Effect was 12.7%.
Consider `COCC(=O)N1CC[C@H]2OCC[C@@]2(c2nc(C)no2)C1`, for which the Percent Effect is -7.69%.
Next, `Cc1cc2cc(C(=O)N3CCN(CCO)[C@@H]4CS(=O)(=O)C[C@@H]43)ccc2o1`: -4.08%.
Next, `O=C1CC[C@H]2[C@H](CCN2C(=O)C2CCOC2)N1Cc1ccncc1` (stereo partly specified): 0.241%.
In the case of `Cc1cccc(COC[C@@]23CCC[C@@H]2CN(S(=O)(=O)N(C)C)C3)n1`, the Percent Effect was -4.08%.
Next, `O=C(c1cccnc1)N1C[C@@H]2OCCN(CCN3CCCC3)[C@@H]2C1`: 4.78%; `Cc1nn(C)c(C)c1S(=O)(=O)N1CC[C@H]2O[C@@H](C)C[C@H]2C1`: 9.45%.
Consider `CN(C)S(=O)(=O)N1C[C@H]2CCC[C@@]2(COCC2CC2)C1`, for which the Percent Effect is 0.536%.
Next, `Cc1cnc(N2C[C@@H]3[C@@H](C(=O)NC(C)C)CCS(=O)(=O)[C@@H]3C2)nc1`: 8.69%; `Cc1nc(-c2ccc(CC(=O)N3CCN(C(=O)C4CC4)CC3)cc2)cs1`: 7.62%; `O=C(CCc1ccccc1)N1C[C@H]2CCN[C@H]2C1`: 0.746%.
Next, `CCCN1CCN(C(=O)c2cnc(C)nc2)[C@H]2CS(=O)(=O)C[C@H]21`: 5.85%; `O=C(CCN1C[C@H]2CC[C@@H]1CN(c1ncccn1)C2)NCc1ccco1`: -5.46%; `Cc1nn(C)c(C)c1S(=O)(=O)N1C[C@@H]2C[C@@H](C)O[C@@H]2C1`: -4.66%.
Next, `CN(C)C(=O)[C@@H]1C[C@@H]2CCN(Cc3ccncc3)C[C@@H]2O1`: 7.41%.
Regarding `CNC(=O)[C@H]1C[C@@H]2CN(C(=O)Nc3ccccc3)C[C@H]1O2`, the Percent Effect was determined as -3.31%.
Next, `CCN(CC)Cc1cc(C(=O)N2CC[C@@]3(O)CCCC[C@H]3C2)c(C)o1`: -7.09%.
Next, `O=C([C@H]1C[C@H]2OCC[C@H]2N(CC2CCOCC2)C1)N1CCCCO1`: -11.4%; `O[C@@H]1C[C@@](CNCC2CCCC2)(COc2cccnc2)C[C@@H]1O`: -0.271%; `CC(C)NC(=O)N1CCC2(CC1)CC[C@@]1(C(=O)N(C)C)CN(C)C[C@@H]21`: -5.9%.
Next, `Cc1ccnn1CCC(=O)N1CCCC[C@]2(C)NC(=O)CCC[C@H]12`: 2.82%.
For the compound `Cc1nc(-c2ccc(CC(=O)N3CCN(C(=O)C(C)C)CC3)cc2)cs1`, the Percent Effect is 88.4%.
Next, `O=C(c1ccoc1)N1CC[C@@H]2O[C@@H](COCCN3CCCC3)CC[C@@H]21`: 8.08%; `Cc1nc(CN2CCO[C@@H]3CN(Cc4ccccn4)CC[C@@H]3C2)cs1`: -1.41%.
Next, `Cc1nc(COC[C@@]23CCC[C@@H]2CN(Cc2cnn(C)c2)C3)cs1`: 2.95%; `O=C1CC[C@]2(CC[C@@H](NCc3cccnc3)CC2)N1Cc1ccccc1`: 9.66%.
For the compound `O=C(NCc1ccccn1)[C@H]1COC[C@H]2CN(CC3CC3)C[C@H]21`, the Percent Effect is 7.53%.
Next, `CC(=O)N1CCC(c2cncc(N3CCC(O)C3)n2)CC1` (stereo unspecified): -28.1%; `Cc1noc(C)c1CN1C[C@H](OCC(=O)N(C)C)[C@H]2OCCC[C@H]21`: -8.82%; `CN(Cc1ccco1)[C@@H]1CN(Cc2cccnc2)C[C@@H]2CCCO[C@@H]21`: 6.33%.
Next, `Cc1ncsc1CN1CC[C@H]2OCC[C@@]2(C(=O)NCC2CC2)C1`: 8.1%; `COCCN1CC[C@H]2CN(Cc3ccc(C)s3)C[C@@H]2C1=O`: -2.27%.
Next, `CN(C)C[C@]12COC[C@H]1CN(C(=O)Cc1ccc3c(c1)OCO3)C2`: 7.79%.
As for `Cc1cccc(CN2C(=O)CC[C@H]3[C@@H]2CCN3CC(=O)N(C)C)n1`, the Percent Effect was found to be 2.64%.
For the compound `CNCCN1C(=O)CC[C@H]2CN(c3cnc4ccccc4n3)CC[C@H]21`, the Percent Effect was -92.8%.
Next, `CCOCC1C[C@@H]2OCCN(C(=O)c3ccc[nH]3)[C@H]2C1` (stereo partly specified): -16.1%; `CC1=CC[C@@H]2CN(C(=O)c3ccc(-c4nc[nH]n4)cc3)C[C@@H]2C1`: -12.9%; `Cc1cccc(CN2CC[C@H]3C[C@H](C)O[C@@H]3C2)n1`: -3.13%.
In the case of `COCCNC(=O)[C@H]1C[C@@H]2CCN(c3ncccn3)C[C@H]2O1`, the Percent Effect stood at -14.4%.
Next, `Cc1nc(NCC2CC2)nc2c1COCC21CCN(C(=O)NC(C)C)C1` (stereo unspecified): 6.34%.
Next, `COc1cc2c(cc1-c1nc3c(cnn3C(C)C)[nH]1)OCO2`: 56.2%; `Cc1cc(CN2CCCC2)cc(Oc2ccc3c(c2)CC(CN)O3)c1` (stereo unspecified): -31.6%.
With `Cc1ccc(CN2CCO[C@@H]3C[C@@H](C(=O)NC(C)C)C[C@H]32)o1`, the Percent Effect is -8.36%.
Next, `CCc1ccc(CN2C[C@@H]3COC[C@H](NS(C)(=O)=O)[C@@H]3C2)o1`: -9.73%; `O=C1C[C@@H]2[C@H](CCN2Cc2ccco2)N1c1ccsc1`: -3.07%; `O=C1[C@H]2CN(CC3CCOCC3)C[C@H]2CN1Cc1cccc(F)c1`: 7.64%.
On to `CC1=N[C@@]2(CC[C@@H]3CN(CC4CC4)C[C@@H]32)C(=O)N1CC1CC1`, for which the Percent Effect was -5.13%.
As to `Cc1ccc(CN2CC[C@@H]3[C@@H]2CCN3C(=O)Cc2cccs2)o1`, the Percent Effect was 16.6%.
Next, `O=C([C@H]1COC[C@H]2CN(Cc3ccco3)C[C@H]21)N1CCCO1`: 3.57%; `C[C@H]1C[C@H]2CN(C(=O)c3cccc4c3OCCO4)CC[C@H]2O1`: -0.751%.
Next, `CC(=O)N1CCC(N2CCN3C(=O)N(c4ccccc4)C[C@H]3C2)CC1`: -1.27%; `CN(C)c1nccc(N2CCO[C@H]3CN(Cc4ccsc4)C[C@H]32)n1`: -1.49%.
As for `Cc1cccc(CN2C(=O)CO[C@@H]3CN(C4CCOCC4)C[C@H]32)c1`, the Percent Effect worked out at -8.98%.
As to `CC(=O)N1CC[C@H]2CC(=O)N(C3CCCCC3)CC[C@H]2C1`, the Percent Effect was -8.93%.
With `CC(C)=CCN1C[C@H]2CC[C@@H]1CN(CCC(=O)NCc1ccco1)C2`, the Percent Effect was -17.3%.
Next, `O=C(NC[C@]12COC[C@H]1CN(Cc1nccs1)C2)c1cscn1`: 2.68%.
Next, `CN(C)CCN1CCO[C@H]2CN(Cc3ccccn3)C[C@H]21`: 1.87%; `Cc1cnc(N2C[C@H]3CCCC(N(C)Cc4ccccn4)[C@H]3C2)nc1` (stereo partly specified): 6.27%; `COc1cc(CN2CCCCCC2c2cccs2)cc(OC)c1O` (stereo unspecified): 52.1%.
Next, `O=C(O)[C@@]12CN(c3cnccn3)C[C@@H]1CN(C1CCOCC1)C2`: -12.3%.
Regarding `CN(C)S(=O)(=O)N1CCO[C@H]2[C@H](Oc3cccnc3)CC[C@@H]21`, the Percent Effect is -10.1%.
`O=C(c1ncccn1)N1C[C@@H]2CC[C@H](Oc3cccc(F)c3)[C@@H]2C1`: the Percent Effect is -9.72%.
Next, `COC[C@]12COC[C@H]1CN(Cc1ccc3ccccc3n1)C2`: 8.31%.
Next, `COCCN1CC[C@@H]2CN(Cc3nccn3C)C[C@@H]2C1`: 3.59%; `CN(C)S(=O)(=O)N1C[C@@H]2CC[C@H](C1)N(Cc1ccc3c(c1)OCCO3)C2`: -5.61%.
Consider `CCCS(=O)(=O)N1C[C@@H]2CN(Cc3ccoc3)CCO[C@@H]2C1`, for which the Percent Effect was found to be 2.92%.
Next, `CN(C[C@H]1CN2CC[C@H]1C[C@@H]2CNC(=O)c1ccco1)c1ccccc1`: 3.33%; `Cc1ccc2[nH]c(CO[C@H]3CN(c4ccc(C#N)cn4)C[C@H]3F)nc2c1`: 78.4%; `CC(C)NC(=O)[C@H]1C[C@@H]2[C@@H](C1)OCCN2Cc1nccs1`: -14.4%.
Next, `COc1cccc(CN2CCCCCC2c2cccs2)c1O` (stereo unspecified): -21.7%.
Next, `O=C(Nc1ccccc1)[C@H]1CN2CC[C@H]1C[C@@H]2Cn1cc(CCO)nn1`: -1.69%; `CN1C[C@@H](F)[C@@H](OCc2nc3ccc(C#N)cc3[nH]2)C1`: -10.4%; `c1ccc(CO[C@H]2C[C@@H]3CN(Cc4cncnc4)C[C@@H]3C2)cc1`: -9.01%.
`O=S(=O)(NC[C@]12COC[C@H]1CN(c1ncc(F)cn1)C2)C1CC1`: the Percent Effect was -0.384%.
As to `Cc1cccnc1[C@]1(O)CC[C@H]2CN(Cc3cccc(Cl)c3Cl)C[C@H]21`, the Percent Effect is 0.575%.
Next, `Cc1nc(-c2ccc(CC(=O)N3CCNC(=O)C3)cc2)cs1`: -0.00295%; `Cc1cccc2nc(C(=O)N3CCCC[C@]4(C)NC(=O)CCC[C@H]34)cn12`: -8.66%.
Next, `CCN1C[C@H]2CCN(Cc3ccncc3)C(=O)[C@@H]2C1`: -1.34%.
Next, `CN1C[C@H]2C[C@H](C(=O)Nc3cccnc3)[C@@H](C1)O2`: -5.71%; `Fc1cccnc1O[C@H]1CN(Cc2ccoc2)[C@@H]2CCCO[C@H]12`: 5.17%; `O=C1NC(c2ccccc2)=N[C@@]12CC[C@@H]1CN(Cc3ccco3)C[C@@H]12`: -1.45%.
In the case of `Cn1ccnc1CN1CCO[C@H]2C(CNC(=O)c3ccco3)CC[C@@H]21` (stereo partly specified), the Percent Effect is 0.912%.
As to `O=C(Nc1ccccc1-c1ccccc1)N1C[C@@H]2CNC[C@]2(C(=O)O)C1`, the Percent Effect worked out at 4.15%.
Consider `Cc1ccc(C(=O)N2CC[C@@H]3[C@H]2CCC(=O)N3CCN(C)C)cn1`, for which the Percent Effect was 15.8%.
For `COc1cc2c(cc1-c1nc3c(cnn3C(C)C3CC3)[nH]1)OCO2` (stereo unspecified), the Percent Effect was 21.1%.
Take `Cc1ccc2[nH]c(CO[C@H]3CN(C(=O)C4CC4)C[C@H]3F)nc2c1`: the Percent Effect came out at -1.53%.
Next, `CCN(Cc1nc2c(cnn2C)c(=O)[nH]1)Cc1ccco1`: 7.15%.
Take `NCC1Cc2cc(Oc3cc(F)c(CN4CCCC4)c(F)c3)ccc2O1` (stereo unspecified): the Percent Effect turned out to be 72.6%.
For `COCCN1C[C@@H]2[C@@H](OC)CCN(S(=O)(=O)c3cccnc3)[C@@H]2C1`, the Percent Effect was -10.6%.
As for `CN(C)S(=O)(=O)N1C[C@@H](OCc2ccccn2)[C@H]2OCCC[C@H]21`, the Percent Effect was 14.2%.
Next, `CC(=O)N1CCC(c2cncc(N3CCCCCC3)n2)CC1`: -8.81%; `CC(=O)N1CCC(c2cncc(N3CCOCC3)n2)CC1`: 55.4%; `CC(=O)N1[C@H](Cn2cncn2)C[C@@H]2CN(Cc3ccccn3)CC[C@@H]21`: -7.75%.
As for `CN(C)C[C@H]1OC[C@@H]2CCN(S(=O)(=O)c3cccs3)C[C@@H]21`, the Percent Effect was -1.92%.
`COc1ccc(CC(=O)N2C[C@H]3CN(Cc4ccccn4)C[C@H]3C2)cc1`: the Percent Effect is -3.43%.

Source of the values: ChEMBL document CHEMBL3988442, “University of Dundee, Small-Polar-MMV Screening Library” (2021).
